Measured values: the supplement of paper PMC10849652
About 7,900 targets were measured; listed, in parts, are those with a hit and a random draw of the rest. About 0.6% of all pairs of compound and target were hits.

Assays:
Assay in all cases: log2 fold change, soluble protein after heating vs DMSO (PISA); higher = thermal stabilisation; K562 cells, 10 uM, 30 min; active = over 0.2 and 3.5 SD of the protein, either way, in both replicates (recomputed)
[1] = compound: C1=CC=C(C=C1)[C@H](COC2=CC3=C(C=C2)NC(=O)N3)NC(=O)C4=CC=CN(C4=O)CC5=CC(=C(C=C5)F)F
Method in brief: (§1)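 K562 cells at 2×10^6 cells/mL were treated for 30 min with 10 μM compound, and aliquots were heated for 3 min over 48°C-58°C before pooling. Extraction used PBS with 0.5% NP-40 at 4°C, and soluble protein was the supernatant after 21,000xg for 90 min, measured by TMTpro 16plex LC-MS/MS with channel sums equalised. Thermal stability values, relative to control samples and from duplicates, are log2 fold changes.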

[2] = compound: CC1=C(SC2=C1C(=N[C@H](C3=NN=C(N32)C)CC(=O)N)C4=CC=C(C=C4)Cl)C
Method in brief: as §1

[3] = compound: CC1=C2C(=CC=C1)N=C(N(C2=O)C3=CC=CC=C3C)CN4C=NC5=C(N=CN=C54)N
Method in brief: as §1

[4] = compound: Cc1sc2c(c1C)C(c1ccc(Cl)cc1)=N[C@@H](CC(=O)OC(C)(C)C)c1nnc(C)n1-2
Method in brief: as §1

[5] = compound: c1ccc([C@@H]2C[C@H]2NC2CCNCC2)cc1
Method in brief: as §1

Measured: log2 fold change

VPS11 (UniProt Q9H270)
inactive: [1] -0.089 | [2] 0.014 | [3] 0.118 | [4] -0.001 | [5] -0.047

TRIM23 (UniProt P36406)
inactive: [1] 0.023 | [2] 0.122 | [3] 0.049 | [4] -0.096 | [5] -0.05

UFL1 (UniProt O94874)
Sequence of UniProt O94874 (O94874 whole entry, looked up): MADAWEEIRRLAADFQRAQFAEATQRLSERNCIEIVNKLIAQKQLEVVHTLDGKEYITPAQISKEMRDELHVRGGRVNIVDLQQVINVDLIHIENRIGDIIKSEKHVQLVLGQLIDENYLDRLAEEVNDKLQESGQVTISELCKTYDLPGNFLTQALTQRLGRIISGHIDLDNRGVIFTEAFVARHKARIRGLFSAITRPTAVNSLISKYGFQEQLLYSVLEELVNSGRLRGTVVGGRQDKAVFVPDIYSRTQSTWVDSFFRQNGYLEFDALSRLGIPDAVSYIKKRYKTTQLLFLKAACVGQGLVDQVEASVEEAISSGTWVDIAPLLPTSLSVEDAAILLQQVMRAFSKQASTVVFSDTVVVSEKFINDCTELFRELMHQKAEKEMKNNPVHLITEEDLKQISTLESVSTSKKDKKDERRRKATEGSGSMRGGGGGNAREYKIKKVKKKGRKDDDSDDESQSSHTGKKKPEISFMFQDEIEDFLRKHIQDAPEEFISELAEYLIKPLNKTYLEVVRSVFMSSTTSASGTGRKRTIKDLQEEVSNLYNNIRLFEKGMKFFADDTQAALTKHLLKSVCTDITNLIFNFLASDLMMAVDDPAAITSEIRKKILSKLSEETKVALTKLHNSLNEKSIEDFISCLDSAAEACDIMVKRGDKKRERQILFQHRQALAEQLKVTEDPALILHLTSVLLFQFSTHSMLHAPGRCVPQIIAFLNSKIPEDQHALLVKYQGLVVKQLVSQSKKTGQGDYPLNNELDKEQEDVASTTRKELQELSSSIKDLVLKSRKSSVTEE
inactive: [1] -0.072 | [2] 0.012 | [3] 0.039 | [4] 0.001 | [5] -0.066

TUBA4A (UniProt P68366)
inactive: [1] -0.02 | [2] 0.077 | [3] -0.03 | [4] -0.01 | [5] -0.076

TMEM177 (UniProt Q53S58)
Sequence of UniProt Q53S58 (Q53S58 whole entry, looked up): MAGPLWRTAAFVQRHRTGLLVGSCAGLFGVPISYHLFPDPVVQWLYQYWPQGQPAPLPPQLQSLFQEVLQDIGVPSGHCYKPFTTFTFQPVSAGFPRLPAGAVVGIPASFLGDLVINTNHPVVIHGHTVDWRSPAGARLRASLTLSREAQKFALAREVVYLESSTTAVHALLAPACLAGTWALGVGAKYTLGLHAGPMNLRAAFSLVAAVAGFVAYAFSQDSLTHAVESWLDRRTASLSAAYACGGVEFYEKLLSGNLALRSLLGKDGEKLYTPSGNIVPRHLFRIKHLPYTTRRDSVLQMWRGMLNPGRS
inactive: [1] 0.036 | [2] -0.01 | [3] -0.164 | [4] -0.001 | [5] -0.002

UBE2E3 (UniProt Q969T4)
inactive: [1] -0.076 | [2] 0.119 | [3] 0.115 | [4] -0.088 | [5] -0.023

USO1 isoform 2 (UniProt O60763)
Sequence of UniProt O60763 (O60763 whole entry, looked up): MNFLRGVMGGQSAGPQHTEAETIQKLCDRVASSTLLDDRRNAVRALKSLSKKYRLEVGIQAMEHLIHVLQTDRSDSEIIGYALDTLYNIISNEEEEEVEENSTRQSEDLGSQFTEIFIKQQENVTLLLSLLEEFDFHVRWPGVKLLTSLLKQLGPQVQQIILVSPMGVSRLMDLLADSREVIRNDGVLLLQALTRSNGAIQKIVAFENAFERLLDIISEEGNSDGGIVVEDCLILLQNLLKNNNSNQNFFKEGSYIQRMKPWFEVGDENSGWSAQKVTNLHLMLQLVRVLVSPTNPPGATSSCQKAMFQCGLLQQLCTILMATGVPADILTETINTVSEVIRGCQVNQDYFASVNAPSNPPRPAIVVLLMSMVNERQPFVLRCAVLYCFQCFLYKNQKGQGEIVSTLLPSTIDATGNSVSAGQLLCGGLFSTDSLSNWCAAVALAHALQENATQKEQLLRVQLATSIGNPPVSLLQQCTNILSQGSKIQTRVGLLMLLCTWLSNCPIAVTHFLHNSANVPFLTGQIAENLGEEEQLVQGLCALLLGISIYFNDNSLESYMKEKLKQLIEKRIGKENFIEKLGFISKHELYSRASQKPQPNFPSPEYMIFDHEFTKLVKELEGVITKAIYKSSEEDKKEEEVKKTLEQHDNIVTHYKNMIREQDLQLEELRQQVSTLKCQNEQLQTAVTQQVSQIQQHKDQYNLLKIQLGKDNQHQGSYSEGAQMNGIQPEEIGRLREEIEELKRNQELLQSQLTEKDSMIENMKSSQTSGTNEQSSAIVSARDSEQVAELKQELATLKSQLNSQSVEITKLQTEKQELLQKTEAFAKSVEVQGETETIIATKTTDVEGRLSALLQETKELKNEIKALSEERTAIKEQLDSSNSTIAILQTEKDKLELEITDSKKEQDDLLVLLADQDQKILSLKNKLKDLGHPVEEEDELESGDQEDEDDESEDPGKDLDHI
inactive: [1] -0.007 | [2] 0.012 | [3] 0.028 | [4] 0.012 | [5] 0.048

TYW1 (UniProt Q9NV66)
Sequence of UniProt Q9NV66 (Q9NV66 whole entry, looked up): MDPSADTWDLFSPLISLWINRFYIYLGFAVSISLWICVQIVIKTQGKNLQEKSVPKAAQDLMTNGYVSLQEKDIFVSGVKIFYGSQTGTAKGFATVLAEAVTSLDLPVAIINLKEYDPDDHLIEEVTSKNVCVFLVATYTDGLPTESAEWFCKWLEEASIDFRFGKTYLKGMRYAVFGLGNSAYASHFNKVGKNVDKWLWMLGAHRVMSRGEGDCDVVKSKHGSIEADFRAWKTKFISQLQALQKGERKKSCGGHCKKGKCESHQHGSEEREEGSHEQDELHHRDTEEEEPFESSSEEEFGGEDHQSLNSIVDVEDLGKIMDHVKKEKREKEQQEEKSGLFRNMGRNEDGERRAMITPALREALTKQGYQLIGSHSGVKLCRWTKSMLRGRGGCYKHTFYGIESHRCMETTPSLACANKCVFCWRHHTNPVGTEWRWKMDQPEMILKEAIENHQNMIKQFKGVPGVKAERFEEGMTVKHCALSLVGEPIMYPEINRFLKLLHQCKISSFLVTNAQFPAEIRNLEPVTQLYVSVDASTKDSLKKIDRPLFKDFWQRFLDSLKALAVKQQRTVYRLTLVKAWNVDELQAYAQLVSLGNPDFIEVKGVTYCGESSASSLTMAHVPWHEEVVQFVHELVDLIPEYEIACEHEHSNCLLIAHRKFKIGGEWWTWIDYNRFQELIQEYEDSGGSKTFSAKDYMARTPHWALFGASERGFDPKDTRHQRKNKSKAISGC
inactive: [1] 0.017 | [2] -0.022 | [3] 0.039 | [4] -0.005 | [5] -0.091

VWA3B isoform 6 (UniProt Q502W6)
inactive: [1] -0.161 | [2] 0.069 | [3] 0.162 | [4] 0.129 | [5] 0.064

UBXN10 (UniProt Q96LJ8)
inactive: [1] 0.011 | [2] 0.014 | [3] 0.024 | [4] 0.018 | [5] 0.063

WASHC2A (UniProt Q641Q2)
inactive: [1] -0.006 | [2] -0.041 | [3] -0.017 | [4] 0.069 | [5] 0.033

TOE1 (UniProt Q96GM8)
inactive: [1] 0.049 | [2] -0.036 | [3] -0.095 | [4] 0.065 | [5] 0.014

TMEM214 (UniProt Q6NUQ4)
inactive: [1] 0.023 | [2] 0.044 | [3] 0.005 | [4] -0.002 | [5] -0.024

VPS33B (UniProt Q9H267)
Sequence of UniProt Q9H267 (Q9H267 whole entry, looked up): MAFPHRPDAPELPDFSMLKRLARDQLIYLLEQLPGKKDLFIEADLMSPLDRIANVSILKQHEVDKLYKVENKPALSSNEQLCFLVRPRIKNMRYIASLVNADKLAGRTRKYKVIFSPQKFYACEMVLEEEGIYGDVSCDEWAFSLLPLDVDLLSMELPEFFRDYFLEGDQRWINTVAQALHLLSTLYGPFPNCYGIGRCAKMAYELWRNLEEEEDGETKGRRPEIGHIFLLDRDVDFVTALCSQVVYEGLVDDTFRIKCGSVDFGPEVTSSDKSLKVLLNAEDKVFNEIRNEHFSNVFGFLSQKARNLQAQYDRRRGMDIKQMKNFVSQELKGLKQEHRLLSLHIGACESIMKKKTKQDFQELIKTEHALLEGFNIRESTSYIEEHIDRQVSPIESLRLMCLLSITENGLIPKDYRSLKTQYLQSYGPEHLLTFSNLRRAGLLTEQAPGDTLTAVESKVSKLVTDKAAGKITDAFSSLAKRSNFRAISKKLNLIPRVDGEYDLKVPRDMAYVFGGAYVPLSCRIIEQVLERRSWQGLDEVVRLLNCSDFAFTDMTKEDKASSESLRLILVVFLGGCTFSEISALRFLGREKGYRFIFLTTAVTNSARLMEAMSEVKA
inactive: [1] -0.102 | [2] 0.021 | [3] 0.03 | [4] 0.008 | [5] -0.064

TRMT2A (UniProt Q8IZ69)
Sequence of UniProt Q8IZ69 (Q8IZ69 whole entry, looked up): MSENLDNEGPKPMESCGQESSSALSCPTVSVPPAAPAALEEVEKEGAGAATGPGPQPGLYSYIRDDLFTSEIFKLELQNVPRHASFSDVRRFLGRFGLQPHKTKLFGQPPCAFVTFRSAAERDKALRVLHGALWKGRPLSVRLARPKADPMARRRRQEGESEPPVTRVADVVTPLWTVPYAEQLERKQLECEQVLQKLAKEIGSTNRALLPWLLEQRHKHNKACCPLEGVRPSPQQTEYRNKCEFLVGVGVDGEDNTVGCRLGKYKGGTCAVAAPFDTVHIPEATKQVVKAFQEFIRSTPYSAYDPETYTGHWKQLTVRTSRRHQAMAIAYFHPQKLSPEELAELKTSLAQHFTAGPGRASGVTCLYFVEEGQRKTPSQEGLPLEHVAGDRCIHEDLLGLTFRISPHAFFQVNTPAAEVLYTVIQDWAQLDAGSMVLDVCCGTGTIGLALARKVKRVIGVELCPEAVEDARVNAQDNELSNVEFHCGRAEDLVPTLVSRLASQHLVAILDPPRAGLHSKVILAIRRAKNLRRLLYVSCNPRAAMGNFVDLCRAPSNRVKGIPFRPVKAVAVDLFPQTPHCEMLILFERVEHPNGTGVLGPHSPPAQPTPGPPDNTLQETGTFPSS
inactive: [1] -0.008 | [2] -0.042 | [3] -0.026 | [4] 0.1 | [5] 0.058

TSFM (UniProt P43897)
inactive: [1] -0.17 | [2] 0.03 | [3] 0.177 | [4] -0.138 | [5] 0.012

TTI1 (UniProt O43156)
inactive: [1] -0.034 | [2] 0.136 | [3] 0.022 | [4] -0.025 | [5] -0.085

TTI2 (UniProt Q6NXR4)
inactive: [1] 0.07 | [2] 0.027 | [3] 0.031 | [4] 0.028 | [5] 0.041

WDR46 (UniProt O15213)
inactive: [1] 0.058 | [2] -0.35 | [3] -0.302 | [4] 0.246 | [5] -0.005

TOM1 (UniProt O60784)
inactive: [1] -0.077 | [4] 0.039

TPP1 (UniProt O14773)
Sequence of UniProt O14773 (O14773 whole entry, looked up): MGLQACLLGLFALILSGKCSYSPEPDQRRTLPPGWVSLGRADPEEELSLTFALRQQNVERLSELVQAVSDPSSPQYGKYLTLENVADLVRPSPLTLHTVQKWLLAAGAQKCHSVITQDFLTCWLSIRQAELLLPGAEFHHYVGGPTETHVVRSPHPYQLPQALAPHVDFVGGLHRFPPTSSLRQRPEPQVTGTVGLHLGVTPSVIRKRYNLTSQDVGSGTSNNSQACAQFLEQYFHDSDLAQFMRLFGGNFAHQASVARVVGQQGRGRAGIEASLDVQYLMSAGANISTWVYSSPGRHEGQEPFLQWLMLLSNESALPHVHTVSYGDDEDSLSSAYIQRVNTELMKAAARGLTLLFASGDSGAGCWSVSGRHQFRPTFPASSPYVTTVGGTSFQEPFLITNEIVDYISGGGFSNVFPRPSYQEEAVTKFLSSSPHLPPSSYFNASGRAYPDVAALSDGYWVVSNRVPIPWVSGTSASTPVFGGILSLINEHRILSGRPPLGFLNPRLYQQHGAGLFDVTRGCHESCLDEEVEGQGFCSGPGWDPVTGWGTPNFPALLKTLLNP
inactive: [1] 0.019 | [2] 0.048 | [3] -0.02 | [4] 0.036 | [5] -0.067

WARS1 (UniProt G3V277)
inactive: [1] -0.075 | [3] 0.283 | [4] 0.076

TSC2 (UniProt P49815)
inactive: [1] 0.062 | [2] 0.099 | [4] -0.044 | [5] 0.317

TRIM5 (UniProt Q9C035)
inactive: [2] 0.021 | [3] 0.023 | [4] 0.155 | [5] -0.004

WDR4 (UniProt P57081)
Sequence of UniProt P57081 (P57081 whole entry, looked up): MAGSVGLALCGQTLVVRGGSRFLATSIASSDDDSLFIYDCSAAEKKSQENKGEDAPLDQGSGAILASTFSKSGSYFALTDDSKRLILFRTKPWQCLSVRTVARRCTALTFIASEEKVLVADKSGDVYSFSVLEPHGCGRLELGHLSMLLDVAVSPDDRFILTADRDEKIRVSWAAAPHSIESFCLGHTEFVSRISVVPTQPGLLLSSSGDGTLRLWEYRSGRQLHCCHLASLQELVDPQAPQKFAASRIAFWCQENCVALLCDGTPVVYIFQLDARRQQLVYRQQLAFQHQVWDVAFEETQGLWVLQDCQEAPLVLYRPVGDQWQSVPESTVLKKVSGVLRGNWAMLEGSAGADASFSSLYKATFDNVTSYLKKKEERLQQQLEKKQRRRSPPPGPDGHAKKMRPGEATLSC
inactive: [1] -0.074 | [2] 0.048 | [3] -0.004 | [4] -0.025 | [5] -0.008
